Screening data from PubChem BioAssay.
The list is not random: actives were taken first. Their share in the collection is about 28%.
CYP2C19 inhib = blockers of cytochrome P450 2C19 activity – biochemical, luminescence, ADME assay, primary screen. inhibition, % at 5 µM. 96,000 tested, 21% active. CYP2C19 Supersomes, luciferin-H EGE luminescence, 30 min. AID 778, 2007;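 active means CYP2C19 inhibition above a set limit at 5 µM in the primary screen, cut at about 50% in these data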;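 further: plate controls were negative control wells for no effect and 2.5 mM tranylcypromine positive control for full effect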
CYP2C19 activ = human CYP2C19 activators, primary screen, biochemical, luminescence; Cytochrome P450 2C19 (Homo sapiens), P33261; recombinant CYP2C19, luciferin-H EGE luminescence; active compounds read high; 0 = fully inhibited enzyme, 1 = untreated enzyme; activation factor at 5 µM; 96,000 tested, under 10 active;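 active means activation factor of at least 2 at 5 µM in the primary screen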;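 further: 0 = wells with 2.5 mM tranylcypromine and 1 = vehicle-only wells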
CYP2C9 activ = human CYP2C9 activators, primary screen, biochemical, luminescence | activation factor at 5 µM | recombinant CYP2C9, luciferin-H conversion; active compounds read high; factor 1 = untreated enzyme, 0 = blocked | AID 1024, 2008 | 96,000 tested, 1.4% active | Cytochrome P450 2C9 (Homo sapiens), P11712;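 active means activation factor of 2 or more for CYP2C9 at a 5 µM dose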;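 further: 0 = sulfaphenazole-blocked wells and 1 = vehicle-only wells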
Target sequence (P11712 whole entry, looked up): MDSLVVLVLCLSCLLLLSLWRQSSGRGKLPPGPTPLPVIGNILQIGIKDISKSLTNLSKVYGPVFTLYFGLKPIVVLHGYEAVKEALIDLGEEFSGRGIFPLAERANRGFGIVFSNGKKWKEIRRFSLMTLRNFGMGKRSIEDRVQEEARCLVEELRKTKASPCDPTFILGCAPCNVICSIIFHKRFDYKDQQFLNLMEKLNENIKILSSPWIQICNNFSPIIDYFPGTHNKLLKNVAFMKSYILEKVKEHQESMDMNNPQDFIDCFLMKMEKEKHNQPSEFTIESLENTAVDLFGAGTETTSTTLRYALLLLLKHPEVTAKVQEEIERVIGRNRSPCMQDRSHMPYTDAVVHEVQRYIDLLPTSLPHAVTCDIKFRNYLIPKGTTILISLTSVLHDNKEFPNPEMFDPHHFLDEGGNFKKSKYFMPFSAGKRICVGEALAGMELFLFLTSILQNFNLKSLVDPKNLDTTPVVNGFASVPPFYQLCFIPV
Pyk2 oligo antag = antagonists of Pyk2 self-association, primary screen, Q293 cells, FERM NanoBiT luminescence, HTS; Protein-tyrosine kinase 2-beta (Homo sapiens), Q14289; active compounds read low; z-score (the deposit names both 25 µM and 10 µM); 99,000 tested, 0.83% active;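 active means Z-score of -3 or lower, scaled per plate to the spread of control and sample wells; inactive means z-score above -3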;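 further: negative z-score means lost luminescence so less FERM oligomerization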
CYP2C9 inh = blockers of cytochrome P450 2C9 activity – biochemical, luminescence, ADME assay, primary screen. 96,000 tested, 20% active. inhibition, % at 5 µM. P11712. AID 777, 2007. CYP2C9 Supersomes, luciferin-H conversion;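 active means blocking of liver enzyme CYP2C9 beyond about 50% at 5 µM, limit read from the data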
* marks the source's active call; other numbers are inactive results; . = not tested or not shown.

SMILES	CYP2C19 inhib	CYP2C19 activ	CYP2C9 activ	Pyk2 oligo antag	CYP2C9 inh
Cc1cccc(-c2noc(-c3cc4ccccc4oc3=O)n2)c1	27	0.7	1	-0.47	1
COc1cc(-c2noc(CCCC(=O)NCc3ccco3)n2)cc(OC)c1OC	.	.	.	-0.04	.
Cc1cc(C)n(C(=O)CNC(=O)c2cccs2)n1	18	0.8	0.9	0.15	13
C[n+]1cc[nH]c1SCC(=O)c1ccccc1	72*	0.3	1.1	0.85	-9
CCN(CC)c1nc2ccccc2nc1C(C#N)C(=O)NCCCOC (stereo unspecified)	56*	0.4	0.2	1.3	79*
CCOC(=O)COc1cccc2c(=O)n(CC(=O)N3CCCc4ccccc43)ccc12	8	0.9	1	.	1
CCOc1cc(C)c(S(=O)(=O)NC2CCCCC2)cc1C	72*	0.3	0.6	-1.5	44
COc1ccccc1-c1nnc(SCC(=O)NCc2c(C)c(Cl)cc(C(C)C)c2O)o1	36	0.6	3*	-1.7	-201
CCN(CC)S(=O)(=O)c1cccc(C(=O)NC(Cc2c[nH]c3ccccc23)c2nnc3n2CCCCC3)c1 (stereo unspecified)	6	0.9	0.8	0.13	18
C=CCn1c(-c2cccs2)nc2nc3ccccc3nc21	8	0.9	0.8	-2.1	22
COC(=O)c1ccc(N2CCN(CC(=O)c3ccc(-c4ccccc4)cc3)CC2)c([N+](=O)[O-])c1	39	0.6	0.5	-0.37	50*
Cc1ccc(S(=O)(=O)NCCCN2CCOCC2)cc1C	.	.	.	0.44	.
CC1CCN(c2cc(=O)n(C3CCCCC3)c(=O)[nH]2)CC1	-4	1	1	.	-3
O=C(CC12CCC(CC1)C2)NCc1ccc2c(c1)OCO2	.	.	.	0.15	.
CN1CCCc2cc(C=O)ccc21	.	.	.	0.86	.
CC(=Nc1ccc2c(c1)nc(CO)n2C)C1=C(O)CC(C)(C)CC1=O	15	0.9	0.7	0.06	26
COc1ccc(NC(=O)Nc2ccc(Cc3ccncc3)cc2)cc1OC	77*	0.2	0.2	-0.48	78*
O=C(OCC(=O)N1CCN(C(=O)c2ccco2)CC1)c1ccc(S(=O)(=O)N2CCCCC2)cc1	1	1	0.4	1.2	60*
Cc1nc2ccc(S(=O)(=O)N(C)CC(=O)NCc3ccc4c(c3)OCO4)cc2s1	57*	0.4	0.5	1.1	53*
CCn1c(-c2ccccc2)c(C(=O)O)c2ccccc21	-6	1.1	1.1	-0.63	-11
CCCn1nnnc1SCC(=O)Nc1cccc(NC(=O)c2ccco2)c1	75*	0.2	0.4	0.53	60*
C=CCn1c(SCC(=O)NC2CCS(=O)(=O)C2)nc2sc(CC)cc2c1=O (stereo unspecified)	5	0.9	0.6	-1.6	42
O=C(O)c1n[nH]c2c1CCCCC2	4	1	0.8	0.24	16
Cc1ccc(S(=O)(=O)Nc2ccc(Br)cc2/C=N/n2cnnc2)cc1	54*	0.5	0.4	-1.3	62*
Cc1cccc2nc(CSc3nnc4ccccn34)cn12	13	0.9	1.1	1.2	-10
SMILES	CYP2C19 inhib	CYP2C19 activ	CYP2C9 activ	Pyk2 oligo antag	CYP2C9 inh
CC(C)(C)C1CCc2[nH]nc(C(=O)O)c2C1 (stereo unspecified)	-13	1.1	1.1	-0.15	-13
CN(C)CCN1C(=O)C(=O)/C(=C(/O)c2ccc(OCc3ccccc3)cc2)C1c1ccncc1 (stereo unspecified)	9	0.9	1	0.12	-5
Cc1ccc(N2CCN(CC3CC=CCC3)CC2)cc1 (stereo unspecified)	60*	0.4	0.9	0.68	5
Cn1cnnc1SCc1ccc(F)c2ccccc12	56*	0.4	1.1	0.03	-13
CCOC(=O)C1CCN(C(=O)COc2cccc(C)c2)CC1	81*	0.2	0.8	0.38	20
CCc1ccc(N2CC(C(=O)Nc3ccc(C)c(S(=O)(=O)N4CCOCC4)c3)CC2=O)cc1 (stereo unspecified)	90*	0.1	0	-0.28	100*
CCOC(=O)CSc1nnc(C)n1N	3	1	1	0.53	-2
CCCn1nnc(NC(=O)c2ccc(Cl)cc2Cl)n1	89*	0.1	1.2	0.51	-24
O=C1C(Nc2ccccc2)=C/C(=N/S(=O)(=O)c2cccs2)c2ccccc21	.	.	.	-3.8*	.
